High-throughput results deposited in PubChem BioAssay by several laboratories.
Most compounds without a hit are left out; they make up all but 8% or so of the library.
PostGolgi ctrl: inhibits growth of the yeast control strain; efflux-deficient yeast background strain, growth absorbance A615, 16 h; inhibition, % at 10 µM; hit rate 5% among 98,000; AID 738
Cav3 T inh: blocks human Cav3.2 T-type calcium channel | Cav3.2-expressing cells, Fluo-4 calcium fluorescence FDSS; hits give low values | B-score at 10 µM | hit rate 4% among 100,000 | AID 449739;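 active = single-dose well whose peak fluorescence ratio is a statistical outlier from its plate by either plate-standardised score or position-corrected B-score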
PTK2B oligo ant: blocks oligomerization of human Pyk2 in cells; hit rate 0.83% among 99,000; AID 1347419; z-score (the deposit names both 25 µM and 10 µM); Q293 cells, Pyk2 FERM NanoBiT luminescence; hits give low values;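 active = Z-score of -3 or lower, scaled per plate to the spread of control and sample wells; inactive = z-score above -3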;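 also: negative z-score means lost luminescence so less FERM oligomerization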
PostGolgi yeast: growth inhibition of a yeast mutant, post-Golgi transport screen | post-Golgi transport phenotypic cell assay | inhibition, % at 10 µM | hit rate 0.9% among 98,000 | AID 739;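 also: yeast cells grown in 1536-well plates; yeast grown about 18 h at 30C before absorbance read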
Numbers without * were called inactive; x = no result shown. Rule as the data show it, unless noted: active = inhibition above about 30%; inactive = the rest.

SMILES | PostGolgi ctrl | Cav3 T inh | PTK2B oligo ant | PostGolgi yeast
COc1ccc(-c2[nH]ncc2Oc2ccccc2OC)c(O)c1 | 18.8 | -2.33 | -2.78 | 6.2
COc1ccc2c(c1OC)C(=O)N1c3ccccc3COC21 (stereo not given) | 9.8 | -1.13 | 0.78 | 0.0
COc1cccc(OCCc2c(C)n[nH]c2C)c1 | 0.5 | -0.142 | 0.77 | 20.9
O=C(NCc1ccco1)C1CC(=O)N(CCc2ccccc2)C1 (stereo not given) | -2.3 | 0.174 | 1.09 | -4.2
CCC(Oc1ccccc1)C(=O)Nc1nnc(C(F)(F)F)s1 (stereo not given) | 48.2* | -1.26 | -1.68 | 8.4
CCc1nnc(NC(=O)CC(CN(C)S(=O)(=O)c2ccccc2)c2ccccc2)s1 (stereo not given) | 1.4 | -6.88* | x | 1.5
Cc1c(Cl)cccc1NC(=O)c1nc(C)n(-c2cc(OC(C)C)c(Cl)cc2Cl)n1 | 30.4* | -11.6* | 1.2 | 5.8
COc1ccc(CCNC(=O)N2CCOCC2)cc1 | x | -1.13 | 0.51 | x
CCN1CCCC1CN=Cc1c(O)n(-c2ccccc2)c(=O)c2ccccc12 (stereo not given) | 4.9 | -0.754 | 0.62 | 1.1
Cc1cc(=O)[nH]c(N2CCc3ccccc3C2)n1 | 46.4* | 0.662 | 0.05 | 2.0
Cc1ccc(CNC(=O)N[C@@H](Cc2ccccc2)C(=O)O)cc1 | x | x | -0.13 | x
CC12CC(NC(=O)N1Cc1ccccc1)c1ccccc1O2 (stereo not given) | 1.5 | -5.4* | -0.51 | -1.2
Cn1c(C(C#N)C(=O)c2sc3ccccc3c2Cl)nc2ccccc21 (stereo not given) | 78.8* | -0.802 | -0.83 | 4.2
Cc1c(C#N)c2ccccc2n1CCOc1ccccc1F | 67.3* | -0.744 | -2.42 | 3.3
Cc1ccc(NC(=O)CS(=O)CC(=O)Nc2ccc3c(c2)OCO3)cc1Cl (stereo not given) | -0.6 | -3.29 | 1.2 | 11.7
O=C1CC(c2cccc([N+](=O)[O-])c2)c2ccc3ccccc3c2N1 (stereo not given) | 53.9* | -1.49 | -0.58 | 9.3
O=C(CN1CCOCCOCCOCC1)Nc1ccccc1 | 0.6 | 0.119 | 0.5 | -4.3
Cc1ccc(O)c(N=CC2=C(O)c3ccccc3C2=O)c1 | 31.6* | -0.0214 | -2.05 | 1.4
COC(=O)Nc1ccc(S(=O)(=O)N2c3ccccc3CCC2C)cc1 (stereo not given) | 34.2* | -7.24* | -3.17* | -2.4
Cc1ccc(OCC(=O)NNC(=O)c2cc3ccccc3o2)cc1C | 4.4 | 1.24 | 0.95 | 7.8
CCCCCOc1ccc(NC(=O)C(=O)NCCC2=CCCCC2)cc1 | -1.8 | 0.392 | -0.43 | 4.3
COc1ccc2c(c1)C=C(C(=O)NCc1ccc(Cl)cc1)CO2 | 15.8 | -6.68* | 1.75 | 19.0
CCOC(=O)C1CCN(C(=O)c2cc3c(-c4ccc(OC)c(OC)c4)nn(C)c3s2)CC1 | 19.4 | 1.05 | x | 12.6
CC(C)(C)N(NC(=O)OCc1ccccc1)C(=O)c1ccccc1Cl | x | x | 0.81 | x
Cc1ccc(COc2coc(CO)cc2=O)cc1 | 1.3 | 1.13 | 0.32 | 9.6
SMILES | PostGolgi ctrl | Cav3 T inh | PTK2B oligo ant | PostGolgi yeast
COc1ccc(Cl)cc1C(=O)NC(=S)Nc1cc(-c2nc3ccccc3[nH]2)ccc1C | 35.2* | -4.79* | 0.62 | -2.6
Cc1cc(C)n(C(=O)c2cc3c(s2)CCCC3)n1 | 1.8 | -0.0441 | 0.44 | -0.7
O=C(Cc1ccccc1)NCCSCc1ccc(Cl)cc1 | 11.6 | -4.37* | -0.49 | -3.0
CCOc1cc(S(=O)(=O)NCc2ccc3c(c2)OCO3)c(C)cc1C | 19.8 | -6.22* | -0.1 | 4.7
CCCNC(=O)CN1C(=O)NC2(CCCc3cc(OC)ccc32)C1=O (stereo not given) | -6.3 | 0.0172 | 0.3 | -2.2
CSc1nc(-c2ccccc2)nn1C(=O)c1ccc(Cl)cc1 | 12.1 | -0.307 | 1.05 | -3.5
O=C(CCCn1c(=S)[nH]c2cc3c(cc2c1=O)OCO3)N1CCN(c2ncccn2)CC1 | 43.1* | 0.575 | -1.2 | 10.4
CC(C)=C1C2CCC1C1C(=O)N(NC(=O)COc3ccc(C(C)(C)C)cc3)C(=O)C21 (stereo not given) | 25.4 | -8.37* | -0.6 | -8.0
Nc1c(C(=O)Nc2ccccc2F)sc2nc(Cc3ccccc3)cc(C(F)(F)F)c12 | -4.3 | -3.37* | 0.5 | 17.7
CCC(=O)Nc1nc(=S)ss1 | 3.6 | -0.404 | 0.66 | -2.1
COc1ccccc1-c1cc(C(=O)N/N=C/c2sccc2C)c2ccccc2n1 | 47.8* | -3.72 | -1.16 | 0.5
CC(=O)Oc1ccc2c(=O)c(-c3ccccc3)c(C)oc2c1 | x | -4.55* | x | x
O=C(CN1C(=O)NC2(CCCCCCC2)C1=O)NC(=O)NCc1ccco1 | 38.5* | -0.388 | 1.61 | 8.5
COCCSc1ccccc1C(=O)N1CCN(Cc2ccc3c(c2)OCO3)CC1 | 6.8 | 0.201 | 0.23 | -4.4
CC(=O)Nc1ccc(NC(=O)CN(c2ccccc2Cl)S(C)(=O)=O)cc1 | -5.3 | -0.227 | -0.21 | 6.5
O=C(N/N=C/C=C/c1ccccc1)c1cc2c(ccc3ccccc32)o1 | 9.8 | 0.695 | 0.54 | 1.0
CC(=O)Nc1nnc(SCC(=O)NC(C)(C)C)s1 | 31.8* | -2.36 | 0.39 | -4.2
